Experimental data: the supplement of paper PMC10849652
Targets with a hit are over-represented here; the source holds about 7,900 in all. About 0.6% of all pairs of compound and target were hits.

compound: CCCS(=O)(=O)Nc1ccc(F)c(C(=O)c2c[nH]c3ncc(Cl)cc23)c1F; experiment: log2 fold change, soluble protein after heating vs DMSO (PISA); higher = thermal stabilisation; K562 cells, 10 uM, 30 min; active = over 0.2 and 3.5 SD of the protein, either way, in both replicates (recomputed)
In short: (§1)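 Values are thermal stability changes relative to control samples and are taken from duplicates. They are stated as log2 fold changes. Before quantification by TMTpro 16plex LC-MS/MS with equalised channel sums, K562 cells at 2×10^6 cells/mL were treated with 10 μM compound for 30 min, heated in aliquots for 3 min across 48°C-58°C, pooled, extracted in PBS with 0.5% NP-40 at 4°C, and centrifuged at 21,000xg for 90 min to give the soluble supernatant.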

Sequence of UniProt Q15059 (Q15059 whole entry, looked up): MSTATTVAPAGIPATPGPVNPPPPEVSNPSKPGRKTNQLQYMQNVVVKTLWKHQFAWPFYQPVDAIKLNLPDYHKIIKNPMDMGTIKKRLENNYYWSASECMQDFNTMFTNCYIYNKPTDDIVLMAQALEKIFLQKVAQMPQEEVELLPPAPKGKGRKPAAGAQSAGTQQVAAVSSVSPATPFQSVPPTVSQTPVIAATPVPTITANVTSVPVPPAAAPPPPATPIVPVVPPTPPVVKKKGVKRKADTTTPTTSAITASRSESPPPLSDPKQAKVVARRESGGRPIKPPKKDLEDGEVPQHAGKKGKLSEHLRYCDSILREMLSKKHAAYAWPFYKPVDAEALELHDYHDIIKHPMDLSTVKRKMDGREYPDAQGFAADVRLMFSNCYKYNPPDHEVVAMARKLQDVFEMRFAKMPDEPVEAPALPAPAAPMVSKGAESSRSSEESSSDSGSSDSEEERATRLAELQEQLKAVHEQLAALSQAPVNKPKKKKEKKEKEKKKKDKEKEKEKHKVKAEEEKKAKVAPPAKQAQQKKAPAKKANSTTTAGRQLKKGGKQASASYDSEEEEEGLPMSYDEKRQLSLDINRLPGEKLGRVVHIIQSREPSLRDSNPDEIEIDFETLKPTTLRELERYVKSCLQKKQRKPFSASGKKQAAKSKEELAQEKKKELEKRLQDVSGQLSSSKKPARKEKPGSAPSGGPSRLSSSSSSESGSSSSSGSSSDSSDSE
Sequence of UniProt Q96P47 (Q96P47 whole entry, looked up): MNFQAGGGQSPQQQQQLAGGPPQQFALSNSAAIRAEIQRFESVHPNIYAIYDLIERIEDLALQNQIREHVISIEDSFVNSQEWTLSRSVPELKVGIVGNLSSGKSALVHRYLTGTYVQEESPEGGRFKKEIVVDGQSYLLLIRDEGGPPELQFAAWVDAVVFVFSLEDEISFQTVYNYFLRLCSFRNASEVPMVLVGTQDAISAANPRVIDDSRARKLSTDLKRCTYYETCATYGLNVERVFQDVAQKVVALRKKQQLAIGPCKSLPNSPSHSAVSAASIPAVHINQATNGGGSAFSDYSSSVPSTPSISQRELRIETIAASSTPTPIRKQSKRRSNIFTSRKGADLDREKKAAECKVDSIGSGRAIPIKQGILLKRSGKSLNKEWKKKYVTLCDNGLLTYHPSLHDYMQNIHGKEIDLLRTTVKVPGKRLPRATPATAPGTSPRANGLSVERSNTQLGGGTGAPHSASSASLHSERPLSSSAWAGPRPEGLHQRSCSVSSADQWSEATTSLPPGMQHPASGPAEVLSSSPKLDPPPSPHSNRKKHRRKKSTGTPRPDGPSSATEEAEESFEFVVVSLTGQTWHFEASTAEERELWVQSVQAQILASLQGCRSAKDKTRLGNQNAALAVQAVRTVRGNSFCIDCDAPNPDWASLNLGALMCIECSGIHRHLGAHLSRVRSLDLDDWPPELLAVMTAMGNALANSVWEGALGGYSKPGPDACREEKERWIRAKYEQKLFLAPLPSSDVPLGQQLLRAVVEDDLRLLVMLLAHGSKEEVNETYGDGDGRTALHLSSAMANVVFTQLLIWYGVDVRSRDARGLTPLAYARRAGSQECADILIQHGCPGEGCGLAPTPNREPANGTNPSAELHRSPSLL
Sequence of UniProt Q9NX38 (Q9NX38 whole entry, looked up): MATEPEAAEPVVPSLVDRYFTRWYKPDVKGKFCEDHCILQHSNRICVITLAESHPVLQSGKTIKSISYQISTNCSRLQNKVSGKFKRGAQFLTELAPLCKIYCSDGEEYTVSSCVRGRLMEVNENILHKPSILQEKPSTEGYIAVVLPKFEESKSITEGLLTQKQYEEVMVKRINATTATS
Sequence of UniProt Q13685 (Q13685 whole entry, looked up): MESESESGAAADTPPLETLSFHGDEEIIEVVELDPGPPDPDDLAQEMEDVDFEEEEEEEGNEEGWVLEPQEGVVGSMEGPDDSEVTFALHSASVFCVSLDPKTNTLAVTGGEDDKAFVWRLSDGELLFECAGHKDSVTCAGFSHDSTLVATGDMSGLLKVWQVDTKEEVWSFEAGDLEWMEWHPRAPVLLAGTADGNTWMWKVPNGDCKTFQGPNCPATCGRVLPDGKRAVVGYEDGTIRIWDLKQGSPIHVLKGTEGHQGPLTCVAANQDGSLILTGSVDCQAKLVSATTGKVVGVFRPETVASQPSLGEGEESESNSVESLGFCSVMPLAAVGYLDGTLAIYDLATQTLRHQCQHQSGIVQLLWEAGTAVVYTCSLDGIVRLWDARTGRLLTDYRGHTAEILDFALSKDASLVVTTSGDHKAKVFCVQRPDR
Sequence of UniProt Q9UEY8 (Q9UEY8 whole entry, looked up): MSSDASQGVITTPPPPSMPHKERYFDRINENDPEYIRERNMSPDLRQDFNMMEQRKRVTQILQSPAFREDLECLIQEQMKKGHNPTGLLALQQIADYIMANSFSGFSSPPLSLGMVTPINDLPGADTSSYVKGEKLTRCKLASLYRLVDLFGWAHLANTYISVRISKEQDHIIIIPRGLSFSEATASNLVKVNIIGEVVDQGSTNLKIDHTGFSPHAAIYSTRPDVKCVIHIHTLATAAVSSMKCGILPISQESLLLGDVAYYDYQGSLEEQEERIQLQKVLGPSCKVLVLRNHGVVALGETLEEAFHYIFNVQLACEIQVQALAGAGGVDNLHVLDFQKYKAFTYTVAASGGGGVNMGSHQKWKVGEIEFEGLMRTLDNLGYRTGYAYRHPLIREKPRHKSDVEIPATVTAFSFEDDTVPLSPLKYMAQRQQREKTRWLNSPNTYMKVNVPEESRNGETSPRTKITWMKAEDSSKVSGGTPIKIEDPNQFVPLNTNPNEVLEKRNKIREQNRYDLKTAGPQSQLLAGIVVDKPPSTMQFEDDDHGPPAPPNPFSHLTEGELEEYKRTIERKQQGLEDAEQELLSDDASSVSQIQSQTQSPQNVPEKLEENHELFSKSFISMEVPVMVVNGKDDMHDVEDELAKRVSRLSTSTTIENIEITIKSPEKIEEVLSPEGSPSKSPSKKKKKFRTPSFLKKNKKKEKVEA
Sequence of UniProt P98171 (P98171 whole entry, looked up): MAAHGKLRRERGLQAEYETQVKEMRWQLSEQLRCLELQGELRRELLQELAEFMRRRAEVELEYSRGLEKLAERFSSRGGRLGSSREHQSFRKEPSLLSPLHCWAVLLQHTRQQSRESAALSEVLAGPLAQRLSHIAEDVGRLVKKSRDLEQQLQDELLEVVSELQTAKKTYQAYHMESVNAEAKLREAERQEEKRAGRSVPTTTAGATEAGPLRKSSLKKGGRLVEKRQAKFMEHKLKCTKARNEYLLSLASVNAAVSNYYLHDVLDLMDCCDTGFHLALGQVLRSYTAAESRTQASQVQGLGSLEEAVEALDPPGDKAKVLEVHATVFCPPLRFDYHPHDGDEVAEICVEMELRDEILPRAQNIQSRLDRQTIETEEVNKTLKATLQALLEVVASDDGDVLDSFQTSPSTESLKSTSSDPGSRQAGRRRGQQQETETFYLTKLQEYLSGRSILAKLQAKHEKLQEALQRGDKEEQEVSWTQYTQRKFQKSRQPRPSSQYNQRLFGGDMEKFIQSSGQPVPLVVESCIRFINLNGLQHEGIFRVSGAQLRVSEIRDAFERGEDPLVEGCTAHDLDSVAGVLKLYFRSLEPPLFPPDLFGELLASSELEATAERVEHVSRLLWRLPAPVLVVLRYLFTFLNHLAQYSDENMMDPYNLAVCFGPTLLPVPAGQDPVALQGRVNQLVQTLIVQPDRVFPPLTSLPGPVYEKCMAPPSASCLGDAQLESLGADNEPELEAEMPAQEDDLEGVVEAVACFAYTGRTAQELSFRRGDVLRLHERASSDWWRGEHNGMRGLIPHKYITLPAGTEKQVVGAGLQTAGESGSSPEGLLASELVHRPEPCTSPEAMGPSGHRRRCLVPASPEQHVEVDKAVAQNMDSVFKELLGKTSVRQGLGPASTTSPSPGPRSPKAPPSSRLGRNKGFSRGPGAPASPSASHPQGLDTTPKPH
Sequence of UniProt Q02252 (Q02252 whole entry, looked up): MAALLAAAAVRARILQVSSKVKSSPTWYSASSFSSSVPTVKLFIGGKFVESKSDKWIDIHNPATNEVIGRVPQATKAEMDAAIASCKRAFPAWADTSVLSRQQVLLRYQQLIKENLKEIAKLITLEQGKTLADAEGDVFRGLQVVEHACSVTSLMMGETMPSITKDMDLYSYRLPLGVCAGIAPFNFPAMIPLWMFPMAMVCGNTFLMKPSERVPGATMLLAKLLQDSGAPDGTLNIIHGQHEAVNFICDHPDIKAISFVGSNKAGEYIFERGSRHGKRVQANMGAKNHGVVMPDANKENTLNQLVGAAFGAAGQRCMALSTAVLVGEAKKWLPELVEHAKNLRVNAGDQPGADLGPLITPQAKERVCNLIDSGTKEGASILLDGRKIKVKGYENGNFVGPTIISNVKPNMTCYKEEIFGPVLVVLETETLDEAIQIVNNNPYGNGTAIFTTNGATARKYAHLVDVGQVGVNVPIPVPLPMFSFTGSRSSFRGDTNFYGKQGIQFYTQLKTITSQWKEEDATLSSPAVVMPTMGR
Sequence of UniProt P49189 (P49189 whole entry, looked up): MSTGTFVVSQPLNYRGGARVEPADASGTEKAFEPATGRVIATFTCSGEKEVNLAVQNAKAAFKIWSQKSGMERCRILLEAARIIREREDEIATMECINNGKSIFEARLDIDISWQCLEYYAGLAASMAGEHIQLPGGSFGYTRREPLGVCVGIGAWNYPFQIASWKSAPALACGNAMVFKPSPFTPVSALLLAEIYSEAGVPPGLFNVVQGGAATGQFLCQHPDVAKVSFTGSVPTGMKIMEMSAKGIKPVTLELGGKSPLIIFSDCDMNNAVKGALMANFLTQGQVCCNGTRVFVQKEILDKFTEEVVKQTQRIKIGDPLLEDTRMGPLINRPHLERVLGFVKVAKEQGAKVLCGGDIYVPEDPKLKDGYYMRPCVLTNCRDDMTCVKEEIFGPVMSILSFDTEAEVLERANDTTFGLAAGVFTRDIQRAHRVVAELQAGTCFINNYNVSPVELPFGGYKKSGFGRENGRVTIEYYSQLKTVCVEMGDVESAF

log2 fold change, inactive:
APAF1 (UniProt O14727) -0.068
ABITRAM (UniProt Q9NX38) 0.095
AIF1 (UniProt P55008) 0
ALKBH4 (UniProt Q9NXW9) 0.032
BRD3 (UniProt Q15059) -0.048
ADD3 isoform 2 (UniProt Q9UEY8) 0.014
ARHGAP4 isoform 2 (UniProt P98171) -0.049
ALDH9A1 (UniProt P49189) 0.005
ALDH6A1 (UniProt Q02252) 0.011
APOH (UniProt P02749) -0.063
AGAP3 isoform 4 (UniProt Q96P47) -0.022
ANK2 (UniProt Q01484) 0.012
AAMP (UniProt Q13685) 0.018

compound: CCCc1cc(C)[nH]c(=O)c1CNC(=O)c1cc(-c2ccnc(N3CCN(C)CC3)c2)cc2c1cnn2C(C)C; experiment: as above
In short: as §1

log2 fold change, inactive:
ABHD17A isoform 2 (UniProt Q96GS6) -0.021
AASDH (UniProt Q4L235) 0.149
ARFGAP2 (UniProt Q8N6H7) 0.021
ACTBL2 (UniProt Q562R1) 0.073
AMD1 (UniProt P17707) -0.027
BRD4 (UniProt O60885) 0.017
ADPRH (UniProt P54922) -0.005
BDH2 (UniProt Q9BUT1) -0.019
ANXA5 (UniProt P08758) 0.039
BTBD6 (UniProt Q96KE9) -0.017
BYSL (UniProt Q13895) -0.024
ARRDC1 (UniProt Q8N5I2) 0.023
AFG1L (UniProt Q8WV93) -0.018
ASS1 (UniProt P00966) 0.004
APOBEC3G (UniProt Q9HC16) 0.051
ATF7 isoform 6 (UniProt P17544) -0.032
AIFM2 (UniProt Q9BRQ8) 0.021
ASB6 (UniProt Q9NWX5) -0.039
APAF1 (UniProt O14727) -0.1
ABITRAM (UniProt Q9NX38) -0.252
ALKBH4 (UniProt Q9NXW9) -0.015
BRD3 (UniProt Q15059) -0.017
ADD3 isoform 2 (UniProt Q9UEY8) -0.017
ARHGAP4 isoform 2 (UniProt P98171) -0.194
ALDH9A1 (UniProt P49189) 0.18
ALDH6A1 (UniProt Q02252) 0.029
APOH (UniProt P02749) -0.611
AGAP3 isoform 4 (UniProt Q96P47) 0.089
ANK2 (UniProt Q01484) 0.053
AAMP (UniProt Q13685) -0.041
